The text below walks through data of PubChem BioAssay AID504660 (National Center for Advancing Translational Sciences (NCATS), 2011).

Molecules are shown by their SMILES. The campaign covered roughly 360,000 compounds. About 3,700 (1%) were called active. No stated cut-off is given here; in the data, active means activation above about 30%; inactive means the rest. The full list was thinned out, with actives kept by preference.

Chain of D(1A) dopamine receptor (Homo sapiens) (P21728 whole entry, looked up): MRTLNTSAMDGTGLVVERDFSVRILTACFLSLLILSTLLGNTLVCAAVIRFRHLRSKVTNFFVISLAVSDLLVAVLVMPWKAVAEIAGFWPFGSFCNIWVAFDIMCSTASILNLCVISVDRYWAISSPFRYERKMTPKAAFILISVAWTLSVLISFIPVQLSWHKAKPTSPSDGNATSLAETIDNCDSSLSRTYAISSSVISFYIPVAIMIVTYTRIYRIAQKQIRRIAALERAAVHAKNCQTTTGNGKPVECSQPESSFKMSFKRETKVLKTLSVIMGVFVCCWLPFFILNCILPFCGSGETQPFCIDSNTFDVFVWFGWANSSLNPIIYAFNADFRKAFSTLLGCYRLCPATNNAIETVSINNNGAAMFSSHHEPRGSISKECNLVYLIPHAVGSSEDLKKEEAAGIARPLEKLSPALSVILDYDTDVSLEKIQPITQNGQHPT

This assay deals with D(1A) dopamine receptor (Homo sapiens) (UniProt P21728). As to the kind of experiment: Allosteric Agonists of the Human D1 Dopamine Receptor: qHTS. Further: 0% is about no effect. The note with it: HEK293 T-REx D1 cells, calcium flux, agonist mode; at 2 µM; hits give high values. The procedure, abridged:
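Inducible HEK293 T-REx D1 cells, force-coupled to calcium signalling, were plated at 4000 cells/well with tetracycline and held overnight at 30 C. After no-wash calcium dye loading, compound-evoked calcium rise over 180 s flagged agonists.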
As to `COc1ccc(-n2cc(CNC3CCOCC3)c(-c3cccc(F)c3)n2)cc1`, the activation is 14.3% (inactive).
Under `N#C/C(=C/c1ccc(N2CCCCC2)o1)C(=O)NCCc1c[nH]c2ccccc12` stands 78.8% (active); under `Cc1ccc(NC(=O)C(C)c2cccc(C(=O)c3ccccc3)c2)cc1` (stereo not given), 18.8% (inactive); under `Cc1cc(NC(=O)c2ccc(-c3ccc(Cl)cc3)o2)cc(-c2nc3ncccc3o2)c1O`, -0.471% (inactive).
Under `COc1cc(CN2CCC(n3nccc3NC(=O)CCCc3ccccc3)CC2)ccc1O` stands 0.415% (inactive); under `Cc1noc2ncnc(NCc3ccccc3Cl)c12`, 21.4% (inactive).
Turning to `COc1cc(OC)c(OC)cc1/C=C/c1nc2cc3ccccc3cc2c(=O)n1-c1ccc(F)c(Cl)c1`, the activation was 0.411% (inactive).
Under `COc1ccc(CCC(=O)NCCc2csc(-c3ccc(Cl)cc3)n2)cc1` stands 5.93% (inactive).
For the compound `CCC(NC(=O)c1cc(COc2ccc(F)c(F)c2)on1)c1ccncc1` (stereo not given), the activation was 24.1% (inactive).
Under `COc1ccc(OC)c(NC(=O)CSC2=Nc3ccccc3C3=NC(CC(=O)NCc4ccc(F)cc4)C(=O)N23)c1` (stereo not given) stands -0.058% (inactive).
To `CCOC(=O)c1c(NC(=S)Nc2ccccc2)sc2c1CCN(C)C2` belongs 32.3% (active); to `CCOC(=O)c1c(C)[nH]c(C)c1S(=O)(=O)NCC(=O)NCc1cccc(C)c1`, 6.99% (inactive); to `CCOC(=O)c1oc2ccc(S(=O)(=O)n3nc(-c4ccccc4OC)cc3N)cc2c1C`, 4.93% (inactive).
Turning to `NC(=O)c1ccc(NC(=O)COC(=O)c2c3c(nc4ccccc24)/C(=C\c2ccc4c(c2)OCO4)CCC3)cc1`, the activation is 51.7% (active).
In the case of `CCN(Cc1ccccc1)C(=O)c1cn(-c2cccc(OC)c2)c(=O)c2ccccc12`, the activation was 0.204% (inactive).
To `Cc1ccc(S(=O)(=O)N2[C@@H](c3ccccc3F)C(C(=O)O)=CC[C@H]2c2ccc(Cl)cc2)cc1` belongs 3.48% (inactive); to `O=C(NC1CCN(Cc2ccccc2)CC1)c1cc(Br)c(Br)[nH]1`, 7.63% (inactive).
Under `CN(C)c1ccc(/C=C2\NC(=S)N(Cc3ccccc3)C2=O)cc1` stands 203% (active); under `CCC1CN(S(=O)(=O)c2cc(-c3cc(C)no3)ccc2C)c2cc(C)ccc2O1` (stereo not given), 8.44% (inactive); under `Cc1cccc(-n2c(SCC(N)=O)nc3c(oc4ccccc43)c2=O)c1`, -1.27% (inactive).
Under `O=C(NNC(=S)NC(=O)c1cn(-c2ccccc2)nc1-c1ccccc1)c1ccncc1` stands 6.27% (inactive); under `CCN(CC)C(=O)CSc1nc2cc3c(cc2c(=O)n1CCCC(=O)NCc1ccc2c(c1)OCO2)OCO3`, 0.699% (inactive).
For `COc1cccc(C(=O)NC2CCN(C#N)CC2)c1`, the activation is 0.293% (inactive).
Under `Cc1cc2c(s1)c1cnn(Cc3c(F)cccc3Cl)c(=O)c1n2C` stands 0.794% (inactive); under `CCOC(=O)c1cc2ccccc2n1CC(=O)c1ccccc1`, 6.36% (inactive).
To `CCOC(=O)/C(C#N)=C/c1ccc(N2CCCCC2)cc1` belongs 68.9% (active).
To `O=C(c1cccs1)c1cn(CCOc2ccc(Cl)cc2)c2ccccc12` belongs -1.61% (inactive).
Consider `O=C(NCc1ccccc1)c1cc(-c2cccc(Cl)c2)on1`, for which the activation is 3.77% (inactive).
To `Cc1cccc(NC(=O)Cn2c(=O)n(Cc3ccccc3)c(=O)c3c(C)c(C)sc32)c1` belongs 1.32% (inactive); to `Cc1ccc(O)c(/C=N/NC(=O)COc2ccc3c(C)cc(=O)oc3c2)c1`, 3.75% (inactive); to `c1ccc2c(c1)OCC(CNc1ncnc3nc[nH]c13)O2` (stereo not given), 182% (active).
Under `COc1ccc(-c2c(C)nn3c(N4CCC(C(=O)NCCC(C)C)CC4)cc(C)nc23)cc1OC` stands 1.66% (inactive).
Under `COc1cccc(CN(C)CC(O)COC(c2ccccc2)c2ccccc2C)c1` (stereo not given) stands 5.2% (inactive); under `O=C(Nc1cc(Cl)cc(Cl)c1)c1ccc2c(c1)N(Cc1cccc(Cl)c1)C(=O)c1ccccc1S2=O` (stereo not given), 6.19% (inactive); under `O=C(CCc1ccccc1)Nc1ccc(NC(=O)C2CC2)nc1`, 5.75% (inactive).
As for `COc1c(C(=O)N2CCCC2)ccc2ccccc12`, the activation is 1.37% (inactive).
Regarding `CC(Oc1ccc2ccccc2c1)C(=O)NNC(=S)NC(=O)c1ccco1` (stereo not given), the activation was 50.2% (active).
To `Cc1cc(C)cc(NS(=O)(=O)c2cc3c(cc2C)NC(=O)CO3)c1` belongs 3.6% (inactive); to `COCCNC(=O)c1ccc2c(c1)N(Cc1cccc(Cl)c1)C(=O)c1ccccc1S2(=O)=O`, 4.3% (inactive).
Under `COc1ccc(CCn2cc3c(c2-c2ccc(Br)cc2)c(=O)n(C)c(=O)n3C)cc1OC` stands 0.633% (inactive).
Under `O=C(Cc1ccc(Cl)cc1)NC(=S)Nc1ccccc1O` stands 35.4% (active); under `CCSc1nsc(NC(=O)Nc2cccc(C(C)=O)c2)n1`, 29.4% (inactive).
With `CCOc1ccc(CNC(=O)c2cc(-c3ccc(Cl)s3)nc3ccccc23)cc1`, the activation is 36.4% (active).
To `Cc1ccc(NC(=O)c2cn3c4c(ccc(Cl)c4c2=O)OC(C)C3)cc1C` (stereo not given) belongs 2.01% (inactive); to `COc1ccc(CCNC(=O)C2CCCN(Cc3nc(-c4cccc(Cl)c4)oc3C)C2)cc1OC` (stereo not given), 19.6% (inactive).
To `CN(Cc1ccccc1)C(=O)CCS(=O)(=O)c1cc(Br)cc2c1N(C(=O)C1CC1)CC2` belongs 0.148% (inactive); to `CCC(O)C1CCN(Cc2cn(-c3ccc(OC)cc3)nc2-c2cccc(F)c2)CC1` (stereo not given), 34.2% (active); to `CCc1ccccc1NC(=O)c1ccc(F)c(S(=O)(=O)NC2CCCCCC2)c1`, -1.43% (inactive).
To `CCOC(=O)c1c(C)[nH]c(CCC(=O)NCCCN2CCN(c3cc(C)ccc3C)CC2)c1C` belongs 22.5% (inactive); to `Cc1ccc(C(=O)N/C(=C/c2ccco2)C(=O)NCCc2c[nH]c3ccccc23)cc1C`, 2.88% (inactive).
In the case of `Cc1noc(C)c1-c1ccc2ncnc(NC(C)c3ccco3)c2c1` (stereo not given), the activation was -0.27% (inactive).
For the compound `Cn1c(=O)c2c(SCC(=O)N3CCc4ccccc43)nc(-c3ccc(Cl)cc3)nc2n(C)c1=O`, the activation was 0.75% (inactive).
`COC(=O)CN1C(=O)CSc2ccc(S(=O)(=O)Nc3cc(C)ccc3C)cc21`: the activation is -2.48% (inactive).
As for `COc1ccccc1Nc1cc(C(=O)NCCCN(C)C2CCCCC2)c2ccccc2n1`, the activation is 183% (active).
To `COc1ccc(C(=O)NCCCN2CCOCC2)cc1Br` belongs 5.3% (inactive); to `COCCCNCCOCCOc1ccc(Cl)cc1Br`, 13.2% (inactive).
Under `CC(C)(C)c1ccc(S(=O)(=O)N2CCN(C(=O)c3cc(-c4ccc(Br)cc4)n[nH]3)CC2)cc1` stands 2.7% (inactive).
To `Cc1c(Cl)cccc1-c1ccc(CNCCCSc2nnnn2C)o1` belongs 68.7% (active); to `Cc1ccc(CNC(=O)CCNS(=O)(=O)c2ccc3c(c2)oc(=O)n3C)cc1`, 1.82% (inactive).
Turning to `O=C1CCCc2cc(S(=O)(=O)N3CCCC(C(=O)NCc4ccccc4)C3)ccc2N1` (stereo not given), the activation is 1.11% (inactive).
To `CN1CCN(C2(CNC(=O)COc3ccc(C(C)(C)C)cc3)CCCCC2)CC1` belongs 42.8% (active).
To `CSc1ccc(C2c3c(oc4ccccc4c3=O)C(=O)N2CCCN2CCOCC2)cc1` (stereo not given) belongs -1.33% (inactive); to `c1ccc2cc(OCCN3CCCC3)ccc2c1`, 5.59% (inactive); to `CCOc1ccc(N(CC)C(=O)C2CCN(S(=O)(=O)c3cccc4nonc34)CC2)cc1`, 0.273% (inactive).
On to `O=C(/C=C/c1ccc(N2CCOCC2)cc1)c1ccccc1`, for which the activation is 108% (active).
Under `CC(NC(=O)c1cc(-c2ccccc2)on1)c1ccccc1` (stereo not given) stands 94.3% (active); under `O=S(=O)(NCC1CC1)c1ccc(F)c(Cl)c1`, 0.965% (inactive).
Under `Cc1ccc(-c2cc(N)n(Cc3cccc(Cl)c3)n2)cc1` stands -0.135% (inactive).
Under `CC(=O)Nc1cc(C(=O)NCc2ccc(F)cc2)ccc1Sc1ccc(F)cc1` stands -2.57% (inactive); under `COc1cccc(Cn2c(SCc3ccc(C(=O)N4CCCCC4)cc3)nc3ccncc32)c1`, -0.712% (inactive); under `CC(C)(C)C(=O)/C(C#N)=C/c1ccc(O)cc1`, 6.88% (inactive).
For `COC(=O)CC1=NN(c2ccccc2)C(=O)C1`, the activation was 31.5% (active).
To `Cc1ccc(Nc2nc(CSc3nnnn3-c3ccccc3)cc(=O)[nH]2)cc1` belongs 0.0289% (inactive); to `CCn1cc(CN2CCC(C(=O)Nc3cccc(-c4cccc(Cl)c4)c3)CC2)cn1`, 10.6% (inactive); to `Cc1ccc(Cn2c(=O)n(Cc3nc(-c4ccccc4)no3)c(=O)c3cc4c(cc32)OCO4)cc1`, -0.256% (inactive).
Under `O=S(=O)(Nc1ccccc1N1CCOCC1)c1ccc(Cl)s1` stands 0.142% (inactive).
To `COc1cccc(CNCCSc2nnnn2C)c1OCc1ccccc1Cl` belongs 4.2% (inactive); to `O=C(Cc1nc2ccccc2[nH]c1=O)c1ccc(Cl)cc1`, 69.4% (active); to `Cc1ccc(NC(=O)Cc2ccc(NC(=O)N3CCCCc4ccccc43)cc2)cc1`, 4.12% (inactive).
Take `O=C(CCCCn1c(=O)c2ccccc2n(CC(=O)Nc2cccc(C(F)(F)F)c2)c1=O)NCc1ccc2c(c1)OCO2`: the activation is 4.77% (inactive).
Under `CCCN(CCC)c1nc2c(C)cccn2c(=O)c1/C=C1/SC(=S)N(Cc2ccco2)C1=O` stands 48.8% (active); under `COC(=O)CC1=NN(c2nc(C)cc(C)n2)C(=O)C1`, 13.3% (inactive); under `CSc1ccc(C2C(C(=O)Nc3ccccc3)=C(C)Nc3nc4ccccc4n32)cc1` (stereo not given), -0.673% (inactive).
To `COc1ccc(Cn2ccn(CC(=O)Nc3cc(C)ccc3C)c(=O)c2=O)cc1` belongs 18.9% (inactive); to `CCOc1ccc(Cn2nnc(C(=O)NCc3ccccc3)c2N)cc1`, 36.7% (active); to `Cn1c(=O)c2c(nc(SCC(=O)Nc3ccc(F)cc3)n2Cc2ccc(Cl)cc2)n(C)c1=O`, -0.966% (inactive).
To `CCN1C(=O)c2ccccc2Sc2ccc(NC(=O)Cc3ccc(OC)cc3)cc21` belongs 8.31% (inactive); to `COc1cccc2cc(-c3nc(Cl)c4c5c(sc4n3)CC(C)CC5)c(=O)oc12` (stereo not given), -0.914% (inactive); to `Oc1ccc(-c2nc3ccc(Cl)cn3c2Nc2ccc3c(c2)OCO3)cc1`, 2.27% (inactive).
On to `CCCN(C(=O)Cn1cc(S(=O)(=O)N2CCN(c3ccccc3F)CC2)c2ccccc2c1=O)c1cccc(C)c1`, for which the activation is 5.13% (inactive).
